Assay [1] can be described thus: ATG_GLI_CIS: Attagene CIS-FACTORIAL HepG2 Assay for human Zinc Finger Protein GLI1 (AID 2282945). Particulars: HepG2, Attagene cis-factorial reporter mRNA, GLI element; actives raise or lower the signal. The procedure, abridged:
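HepG2 cells transiently transfected with cis-promoter multiplexed reporter units report endogenous transcription factor activity. After 24 h chemical exposure, reporter mRNA was quantified by RT-PCR, 6-FAM labelling, HpaI digestion and capillary electrophoresis, with bidirectional fitting against DMSO.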

Assay [2] deals with Bile acid receptor (Homo sapiens) (UniProt Q96RI1). The assay can be described thus: ATG_IR1_CIS: Attagene CIS-FACTORIAL HepG2 Assay for human Nuclear Receptor Subfamily 1 Group H Member 4 (NR1H4), IR1 submotif (AID 2282946). Particulars: IR1 reporter transcription, actives raise or lower the signal. The procedure, abridged: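 Readout: reporter transcript levels by RT-PCR with fluorescent capillary electrophoresis, from HepG2 cells transiently transfected with multiplexed cis-regulated reporters and dosed 24 h. Gain- or loss-of-signal fitted versus DMSO negative control.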

The nature of assay [3]: ATG_GRE_CIS: Attagene CIS-FACTORIAL HepG2 Assay for human Glucocorticoid Response Elements (GRE) (AID 2282947). Particulars: HepG2 GRE cis-reporter, Attagene multiplex mRNA; actives raise or lower the signal. The procedure, abridged:
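HepG2, transient cis-reporter transfection, 24 h. Reporter mRNA: RT-PCR then CE, fluorescence. Fit both directions vs DMSO.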

A short description of assay [4]: ATG_ISRE_CIS: Attagene CIS-FACTORIAL HepG2 Assay for human Interferon Regulatory Factor 1 (IRF1) binding to an Interferon-Stimulated Response Element (ISRE) (AID 2282948). Particulars: HepG2 ISRE cis-reporter (Attagene), mRNA transcription readout; actives raise or lower the signal. The procedure, abridged: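 Uses HepG2 liver cells transfected with cis-regulated reporters and measures mRNA 24 h post-dosing through RT-PCR, primer-extension labelling and capillary electrophoresis, with DMSO as negative control.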

The nature of assay [5]: ATG_M_32_CIS: Attagene CIS-FACTORIAL HepG2 Assay for M32 Transcription Factor (Internal Marker) (AID 2282949).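 Further: background control marker of the multiplexed CIS panel rather than a real target.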 Particulars: HepG2 Attagene cis-factorial M32 reporter, mRNA; actives raise or lower the signal. The procedure, abridged:
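Using DMSO as baseline, bidirectional curve fits were applied to reporter mRNA signals. These came from transiently transfected HepG2 cells exposed for 24 h, with RNA analysed by RT-PCR, FAM primer extension, HpaI digestion and CE.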

The nature of assay [6]: ATG_M_06_CIS: Attagene CIS-FACTORIAL HepG2 Assay for M06 Transcription Factor (Internal Marker) (AID 2282950). Particulars: HepG2 Attagene CIS-FACTORIAL M06 internal marker reporter; actives raise or lower the signal. The procedure, abridged:
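HepG2 cells transiently transfected with cis-regulated multiple reporter transcription units were exposed to chemical for 24 h; reporter mRNA was quantified by RT-PCR, 6-FAM primer labelling, HpaI digestion and capillary electrophoresis, fitted bidirectionally against DMSO.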

In assay [7] the target is Hypoxia-inducible factor 1-alpha (Homo sapiens) (UniProt Q16665). As to the kind of experiment: ATG_HIF1a_CIS: Attagene CIS-FACTORIAL HepG2 Assay for human Hypoxia Inducible Factor 1 (HIF1A) (AID 2282951). Particulars: HepG2 Attagene cis-factorial HIF1a reporter transcription; actives raise or lower the signal. Summed up:
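In this multiplexed cell assay, HepG2 cells bearing transfected cis reporters are dosed for 24 h and reporter mRNA is read by RT-PCR plus capillary electrophoresis; signal increases and decreases are both scored against DMSO.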

The target of assay [8] is Hepatocyte nuclear factor 6 (Homo sapiens) (UniProt Q9UBC0). The assay can be described thus: ATG_HNF6_CIS: Attagene CIS-FACTORIAL HepG2 Assay for human Hepatocyte Nuclear Factor 6 (HNF6) (AID 2282952). Particulars: HepG2 Attagene cis-factorial HNF6 reporter transcription; actives raise or lower the signal. Summed up:
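Readout: fluorescent reporter-transcript fragments resolved by capillary electrophoresis after RT-PCR, reflecting endogenous factor activity in transfected HepG2. Exposure 24 h. Gain or loss of signal fitted bidirectionally against DMSO.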

The target of assay [9] is Heat shock factor protein 1 (Homo sapiens) (UniProt Q00613). The assay can be described thus: ATG_HSE_CIS: Attagene CIS-FACTORIAL HepG2 Assay for human Heat Shock Transcription Factor 1 (HSE) (AID 2282953). As to conditions: HepG2 HSE cis-reporter, Attagene RNA transcription; actives raise or lower the signal. The procedure, abridged: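 HepG2 cells transiently transfected with multiple reporter transcription units under cis-regulatory promoter control, measuring endogenous transcription factor activity. After 24 h chemical exposure, reporter mRNA quantified by RT-PCR, fluorescent labelling, HpaI digestion and capillary electrophoresis; bidirectional fit versus DMSO.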

Assay [10] can be described thus: ATG_MRE_CIS: Attagene CIS-FACTORIAL HepG2 Assay for human Metal Responsive Element (MRE) (AID 2282954). Particulars: HepG2 MRE cis-reporter transcription, Attagene multiplex; actives raise or lower the signal. The procedure, abridged:
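Readout: capillary electrophoresis of 6-FAM-labelled, HpaI-digested RT-PCR reporter products. System: HepG2 cells carrying transient multiplexed cis reporters, dosed 24 h. Analysis: bidirectional fit, DMSO baseline.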

Assay [11] is described as follows: ATG_PBREM_CIS: Attagene CIS-FACTORIAL HepG2 Assay for human Phenobarbital-responsive Enhancer Module (PBREM) (AID 2282955). Particulars: HepG2 PBREM cis-reporter, Attagene multiplexed transcription; actives raise or lower the signal. The procedure, abridged:
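After a 24 h incubation with test chemical, transfected HepG2 cells yield total RNA; reporter-specific RT-PCR products are fluorescently labelled, HpaI-digested and resolved by capillary electrophoresis against ROX size standards.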

The target of assay [12] is Paired box protein Pax-6 (Homo sapiens) (UniProt P26367). As to the kind of experiment: ATG_Pax6_CIS: Attagene CIS-FACTORIAL HepG2 Assay for human Paired Box 6 (PAX6) (AID 2282956). As to conditions: HepG2 CIS-FACTORIAL PAX6 reporter transcription, RNA readout; actives raise or lower the signal. Summed up:
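DMSO-referenced bidirectional fits of reporter mRNA fluorescence; HepG2 with transient cis-promoter MRTUs, 24 h post-dose, RT-PCR plus capillary electrophoresis detection.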

A short description of assay [13]: ATG_PXRE_CIS: Attagene CIS-FACTORIAL HepG2 Assay for human Pregnane X Receptor Element (PXRE) (AID 2282957). Particulars: HepG2 Attagene CIS-FACTORIAL PXRE reporter, mRNA; actives raise or lower the signal. Summed up: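 Read-out: fluorescence of reporter-specific RT-PCR products resolved by capillary electrophoresis, fitted bidirectionally relative to DMSO. Human HepG2 liver cells carried transfected cis-promoter reporter units and were exposed to chemicals for 24 h.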

The nature of assay [14]: ATG_RORE_CIS: Attagene CIS-FACTORIAL HepG2 Assay for human RAR-related Orphan Receptor Element (RORE) (AID 2282959). Particulars: HepG2 Attagene cis-factorial RORE reporter, mRNA; actives raise or lower the signal. The procedure, abridged:
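Fluorescence intensity of reporter-specific cDNA fragments, separated by capillary electrophoresis, gives the signal. Source: HepG2 liver cells transiently transfected with cis-element reporters and exposed 24 h; DMSO-normalized bidirectional fit.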

Assay [15] is described as follows: ATG_Sox_CIS: Attagene CIS-FACTORIAL HepG2 Assay for human SRY-box transcription factor (SOX) (AID 2282960). Particulars: HepG2 Attagene cis-factorial SOX reporter, mRNA; actives raise or lower the signal. The procedure, abridged: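 After 24 h of chemical treatment, transfected HepG2 reporter cells are lysed for total RNA. Transcript levels come from RT-PCR with labelled primer extension and capillary electrophoresis, analysed bidirectionally versus DMSO.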

Assay [16] deals with Transcription factor Sp1 (Homo sapiens) (UniProt P08047). The assay can be described thus: ATG_Sp1_CIS: Attagene CIS-FACTORIAL HepG2 Assay for human Specificity Protein 1 (Sp1) (AID 2282961). Particulars: HepG2 Sp1 cis-reporter transcription, actives raise or lower the signal. The procedure, abridged:
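Sp1-driven reporter mRNA, read as capillary electrophoresis fluorescence after RT-PCR, in transiently transfected HepG2 cells dosed for 24 h; signal change in either direction relative to DMSO.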

A short description of assay [17]: ATG_SREBP_CIS: Attagene CIS-FACTORIAL HepG2 Assay for human Sterol Regulatory Element Binding (SREBP) (AID 2282962). Particulars: HepG2 Attagene cis-factorial SREBP reporter, mRNA; actives raise or lower the signal. The procedure, abridged:
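In this cis-format assay, HepG2 liver cells express reporters controlled by promoter elements responsive to native transcription factors. Exposure lasts 24 h; reporter mRNA fluorescence from capillary electrophoresis gives the signal, fitted bidirectionally against DMSO.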

Assay [18] concerns the target Signal transducer and activator of transcription 3 (Homo sapiens) (UniProt P40763). As to the kind of experiment: ATG_STAT3_CIS: Attagene CIS-FACTORIAL HepG2 Assay for human Signal Transducer and Activator of Transcription 3 (STAT3) (AID 2282963). As to conditions: HepG2, Attagene cis-factorial STAT3 reporter transcription; actives raise or lower the signal. The procedure, abridged: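 Uses human liver HepG2 transiently carrying cis-regulated reporter transcription units. Following 24 h dosing, reporter mRNA induction was detected by RT-PCR and capillary electrophoresis, analysed bidirectionally versus DMSO.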

Assay [19] can be described thus: ATG_TA_CIS: Attagene CIS-FACTORIAL HepG2 Assay for human TA Basal Promoter (AID 2282964). Particulars: HepG2 Attagene CIS-factorial TA basal promoter reporter; actives raise or lower the signal. The procedure, abridged: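 HepG2 cells transiently transfected with multiplexed cis-promoter reporter units, dosed 24 h. Reporter mRNA measured by RT-PCR, 6-FAM labelling, HpaI digestion and capillary electrophoresis; bidirectional fit versus DMSO baseline, serving as background control.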

Assay [20] can be described thus: ATG_PPRE_CIS: Attagene CIS-FACTORIAL HepG2 Assay for human Peroxisome Proliferator-activated Response Element (PPRE) (AID 2282958). As to conditions: HepG2 PPRE cis-element reporter, Attagene transcription factor profiling; actives raise or lower the signal. The procedure, abridged: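 Multiplexed reporter transcription units under cis-regulatory promoters were transfected into HepG2 cells to capture endogenous factor activity. A 24 h incubation preceded RNA isolation and fluorescent RT-PCR fragment analysis.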

Activity calls are given as the source filed them. How the source made its calls: active means hit-call score of the fitted dose curve at least 0.9, where 1 is the maximum; inactive means score below 0.9.

Paired box protein Pax-6 (Homo sapiens), sequence (P26367 whole entry, looked up): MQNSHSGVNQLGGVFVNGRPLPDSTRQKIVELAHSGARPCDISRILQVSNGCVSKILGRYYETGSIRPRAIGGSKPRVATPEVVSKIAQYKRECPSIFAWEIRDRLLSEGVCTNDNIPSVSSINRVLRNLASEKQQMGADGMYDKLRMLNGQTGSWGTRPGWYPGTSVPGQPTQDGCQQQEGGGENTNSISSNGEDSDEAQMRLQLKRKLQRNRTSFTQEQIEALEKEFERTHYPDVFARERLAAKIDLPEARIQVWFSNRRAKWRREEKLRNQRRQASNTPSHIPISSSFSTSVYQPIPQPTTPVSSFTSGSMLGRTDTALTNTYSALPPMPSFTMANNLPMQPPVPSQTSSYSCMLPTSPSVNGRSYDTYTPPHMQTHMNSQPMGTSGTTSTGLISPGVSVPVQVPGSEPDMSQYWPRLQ
Hepatocyte nuclear factor 6 (Homo sapiens), sequence (Q9UBC0 whole entry, looked up, the tested form may be a part): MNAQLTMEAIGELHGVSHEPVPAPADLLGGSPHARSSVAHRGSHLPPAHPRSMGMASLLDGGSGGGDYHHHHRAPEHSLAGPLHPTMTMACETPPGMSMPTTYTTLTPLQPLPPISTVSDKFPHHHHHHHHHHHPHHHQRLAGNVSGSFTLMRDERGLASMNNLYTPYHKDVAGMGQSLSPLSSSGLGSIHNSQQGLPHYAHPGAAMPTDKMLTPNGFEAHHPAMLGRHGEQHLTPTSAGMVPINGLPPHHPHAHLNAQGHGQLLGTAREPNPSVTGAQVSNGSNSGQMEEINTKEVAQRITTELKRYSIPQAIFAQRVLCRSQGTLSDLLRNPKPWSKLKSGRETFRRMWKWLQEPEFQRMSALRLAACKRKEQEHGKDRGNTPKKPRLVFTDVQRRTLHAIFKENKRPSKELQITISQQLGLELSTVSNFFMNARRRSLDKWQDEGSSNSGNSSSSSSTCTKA
Heat shock factor protein 1 (Homo sapiens), sequence (Q00613 whole entry, looked up): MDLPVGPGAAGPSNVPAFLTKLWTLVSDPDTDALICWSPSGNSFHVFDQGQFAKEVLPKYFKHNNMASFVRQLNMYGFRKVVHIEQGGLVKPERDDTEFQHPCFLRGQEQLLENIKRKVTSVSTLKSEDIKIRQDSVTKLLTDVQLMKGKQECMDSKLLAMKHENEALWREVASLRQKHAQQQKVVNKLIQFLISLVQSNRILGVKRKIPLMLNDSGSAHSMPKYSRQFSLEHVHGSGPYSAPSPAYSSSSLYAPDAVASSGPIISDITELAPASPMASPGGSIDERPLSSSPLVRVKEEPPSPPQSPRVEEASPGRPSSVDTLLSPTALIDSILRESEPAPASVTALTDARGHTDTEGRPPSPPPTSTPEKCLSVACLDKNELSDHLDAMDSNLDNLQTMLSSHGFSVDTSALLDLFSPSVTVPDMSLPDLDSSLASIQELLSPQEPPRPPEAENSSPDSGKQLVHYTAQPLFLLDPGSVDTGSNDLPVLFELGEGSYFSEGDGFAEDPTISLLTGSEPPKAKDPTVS
Transcription factor Sp1 (Homo sapiens), sequence (P08047 whole entry, looked up): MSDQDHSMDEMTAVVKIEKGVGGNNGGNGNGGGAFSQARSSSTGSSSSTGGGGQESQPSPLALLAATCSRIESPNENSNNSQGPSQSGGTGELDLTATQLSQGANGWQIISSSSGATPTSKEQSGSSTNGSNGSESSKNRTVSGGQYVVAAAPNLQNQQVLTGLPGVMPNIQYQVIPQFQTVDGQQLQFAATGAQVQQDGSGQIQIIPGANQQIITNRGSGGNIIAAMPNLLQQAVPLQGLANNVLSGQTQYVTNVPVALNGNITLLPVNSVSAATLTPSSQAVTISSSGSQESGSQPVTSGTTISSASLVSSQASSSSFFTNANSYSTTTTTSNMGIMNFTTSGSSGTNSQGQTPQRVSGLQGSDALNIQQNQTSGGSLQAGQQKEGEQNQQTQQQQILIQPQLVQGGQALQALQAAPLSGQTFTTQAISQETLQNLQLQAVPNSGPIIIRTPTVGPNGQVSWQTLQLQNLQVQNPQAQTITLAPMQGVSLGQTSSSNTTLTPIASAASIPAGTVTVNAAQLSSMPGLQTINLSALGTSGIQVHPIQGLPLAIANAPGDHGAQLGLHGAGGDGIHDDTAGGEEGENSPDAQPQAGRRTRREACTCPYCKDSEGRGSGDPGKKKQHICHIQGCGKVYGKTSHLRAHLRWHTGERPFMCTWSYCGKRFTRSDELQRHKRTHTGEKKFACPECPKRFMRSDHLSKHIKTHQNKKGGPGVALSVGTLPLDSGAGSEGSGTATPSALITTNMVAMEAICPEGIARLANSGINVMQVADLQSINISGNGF
Hypoxia-inducible factor 1-alpha (Homo sapiens), sequence (Q16665 whole entry, looked up): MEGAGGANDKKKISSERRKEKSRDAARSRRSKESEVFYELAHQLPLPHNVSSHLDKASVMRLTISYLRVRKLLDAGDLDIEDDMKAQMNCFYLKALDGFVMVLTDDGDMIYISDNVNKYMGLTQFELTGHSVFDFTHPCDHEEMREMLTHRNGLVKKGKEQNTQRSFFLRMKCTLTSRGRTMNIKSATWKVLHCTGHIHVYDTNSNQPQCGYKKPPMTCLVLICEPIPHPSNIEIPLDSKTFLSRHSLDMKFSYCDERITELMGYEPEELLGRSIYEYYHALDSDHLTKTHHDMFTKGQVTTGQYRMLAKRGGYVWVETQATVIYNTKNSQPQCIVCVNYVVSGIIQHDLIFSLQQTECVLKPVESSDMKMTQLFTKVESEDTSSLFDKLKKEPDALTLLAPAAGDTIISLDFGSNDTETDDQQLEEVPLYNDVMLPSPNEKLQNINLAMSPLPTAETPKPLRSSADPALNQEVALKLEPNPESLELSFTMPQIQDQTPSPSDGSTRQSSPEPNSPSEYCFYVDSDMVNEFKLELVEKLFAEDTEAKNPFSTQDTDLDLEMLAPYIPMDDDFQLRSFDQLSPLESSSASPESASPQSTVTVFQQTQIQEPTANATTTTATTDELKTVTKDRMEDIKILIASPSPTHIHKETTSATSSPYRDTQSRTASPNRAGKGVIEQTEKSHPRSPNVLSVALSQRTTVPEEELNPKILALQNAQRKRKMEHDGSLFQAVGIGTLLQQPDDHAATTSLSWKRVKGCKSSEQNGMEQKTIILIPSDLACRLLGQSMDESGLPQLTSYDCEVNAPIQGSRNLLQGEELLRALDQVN
Bile acid receptor (Homo sapiens), sequence (Q96RI1 whole entry, looked up): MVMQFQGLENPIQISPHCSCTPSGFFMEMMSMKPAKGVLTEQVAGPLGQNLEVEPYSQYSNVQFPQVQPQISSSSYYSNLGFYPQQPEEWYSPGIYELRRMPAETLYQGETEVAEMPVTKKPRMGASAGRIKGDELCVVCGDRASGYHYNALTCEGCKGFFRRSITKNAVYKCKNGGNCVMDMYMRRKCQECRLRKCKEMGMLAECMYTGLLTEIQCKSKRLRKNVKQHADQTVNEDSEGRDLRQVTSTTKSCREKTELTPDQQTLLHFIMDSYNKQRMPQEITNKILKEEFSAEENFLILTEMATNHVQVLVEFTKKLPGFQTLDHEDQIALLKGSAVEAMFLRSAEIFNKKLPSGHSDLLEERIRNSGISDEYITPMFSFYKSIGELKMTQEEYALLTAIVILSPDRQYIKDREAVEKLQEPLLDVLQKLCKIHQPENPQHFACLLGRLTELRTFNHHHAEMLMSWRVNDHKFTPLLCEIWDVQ
Signal transducer and activator of transcription 3 (Homo sapiens), sequence (P40763 whole entry, looked up): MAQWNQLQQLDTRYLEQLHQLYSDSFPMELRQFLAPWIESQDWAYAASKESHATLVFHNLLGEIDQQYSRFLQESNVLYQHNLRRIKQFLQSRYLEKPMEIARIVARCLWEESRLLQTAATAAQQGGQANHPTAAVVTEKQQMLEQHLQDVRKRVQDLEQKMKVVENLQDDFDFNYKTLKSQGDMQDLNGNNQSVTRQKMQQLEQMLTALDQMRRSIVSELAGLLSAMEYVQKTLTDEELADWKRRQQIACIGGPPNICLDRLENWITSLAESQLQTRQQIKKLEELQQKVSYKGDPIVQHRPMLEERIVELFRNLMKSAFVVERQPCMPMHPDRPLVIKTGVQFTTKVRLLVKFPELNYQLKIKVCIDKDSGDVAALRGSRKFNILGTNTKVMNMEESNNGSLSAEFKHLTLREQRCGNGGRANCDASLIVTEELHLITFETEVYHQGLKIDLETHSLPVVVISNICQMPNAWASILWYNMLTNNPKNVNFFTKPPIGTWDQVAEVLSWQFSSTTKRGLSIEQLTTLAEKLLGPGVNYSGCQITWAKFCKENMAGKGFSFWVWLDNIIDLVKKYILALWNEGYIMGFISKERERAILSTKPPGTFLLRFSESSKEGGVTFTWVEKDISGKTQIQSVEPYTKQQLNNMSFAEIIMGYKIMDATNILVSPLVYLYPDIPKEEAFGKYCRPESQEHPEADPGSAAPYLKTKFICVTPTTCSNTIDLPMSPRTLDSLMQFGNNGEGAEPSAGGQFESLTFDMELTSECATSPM

In general, AC50 refers to the midpoint of the concentration-response curve, whichever way the signal moves. Consider `c1ccc2c(c1)-c1ccc3ccc4cccc5cc-2c1c3c45`, for which the compound was classed as inactive in assay [1], in assay [2], in [3], in assay [4], in assay [5] and in assay [6]. Also, the call in assay [8], in [9], in [10], in assay [11], in assay [12] and in [15] was inactive. Also, the result in [16], in assay [17], in [18] and in [19] was inactive. Moreover, the AC50 in [7] is 0.0166 µM (active); in assay [13], 1.02 µM (active); in [14], 0.163 µM (active).
Take `CCCc1ccc(O)cc1`: the call in assay [1], in [2], in assay [3], in [4], in assay [5] and in assay [6] was inactive. For the same compound, the compound was classed as inactive in assay [7], in assay [8], in assay [9], in [10], in [11] and in assay [12]. Moreover, the compound was classed as inactive in assay [13], in assay [20], in [14], in [15], in assay [16] and in [17]. Besides, the compound was called inactive in assay [18] and in assay [19].
Turning to `O=C1OC2(c3ccc(O)cc3Oc3cc(O)ccc32)c2ccccc21`, the result in assay [1], in assay [2], in [3], in assay [4], in assay [5] and in assay [6] was inactive. In addition, the compound was called inactive in assay [7], in assay [8], in [9], in assay [10], in [12] and in [14]. For the same compound, the call in assay [15], in assay [16], in [17] and in assay [19] was inactive. In assay [13], the half-maximal activity concentration (AC50) is 0.741 µM (active).

Values taken from PubChem BioAssay (EPA / NIEHS).
